About 7,900 targets were measured; listed, in parts, are those with a hit and a random draw of the rest. About 0.6% of all pairs of compound and target were hits.
What was measured:
Assay in all cases: log2 fold change, soluble protein after heating vs DMSO (PISA); higher = thermal stabilisation; K562 cells, 10 uM, 30 min; active = over 0.2 and 3.5 SD of the protein, either way, in both replicates (recomputed)
[1] = compound: C1=CC=C(C=C1)[C@H](COC2=CC3=C(C=C2)NC(=O)N3)NC(=O)C4=CC=CN(C4=O)CC5=CC(=C(C=C5)F)F
How it was run: (§1)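 K562 cells at 2×10^6 cells/mL were given 10 μM compound for 30 min. Aliquots then went through 3 min of heating across 48°C-58°C, were pooled, and were extracted in PBS with 0.5% NP-40 at 4°C, and the supernatant after 21,000xg for 90 min was quantified by TMTpro 16plex LC-MS/MS with channel sums equalised. Thermal stability relative to control samples, from duplicates, is given as log2 fold change.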

[2] = compound: CC1=C(SC2=C1C(=N[C@H](C3=NN=C(N32)C)CC(=O)N)C4=CC=C(C=C4)Cl)C
How it was run: as §1

[3] = compound: CC1=C2C(=CC=C1)N=C(N(C2=O)C3=CC=CC=C3C)CN4C=NC5=C(N=CN=C54)N
How it was run: as §1

[4] = compound: Cc1sc2c(c1C)C(c1ccc(Cl)cc1)=N[C@@H](CC(=O)OC(C)(C)C)c1nnc(C)n1-2
How it was run: as §1

[5] = compound: c1ccc([C@@H]2C[C@H]2NC2CCNCC2)cc1
How it was run: as §1

Measured: log2 fold change

MAP1LC3B2 (UniProt A6NCE7)
inactive: [1] 0.015 | [2] 0.113 | [3] 0.021 | [4] -0.015 | [5] -0.073

MFSD8 (UniProt Q8NHS3)
Sequence of UniProt Q8NHS3 (Q8NHS3 whole entry, looked up): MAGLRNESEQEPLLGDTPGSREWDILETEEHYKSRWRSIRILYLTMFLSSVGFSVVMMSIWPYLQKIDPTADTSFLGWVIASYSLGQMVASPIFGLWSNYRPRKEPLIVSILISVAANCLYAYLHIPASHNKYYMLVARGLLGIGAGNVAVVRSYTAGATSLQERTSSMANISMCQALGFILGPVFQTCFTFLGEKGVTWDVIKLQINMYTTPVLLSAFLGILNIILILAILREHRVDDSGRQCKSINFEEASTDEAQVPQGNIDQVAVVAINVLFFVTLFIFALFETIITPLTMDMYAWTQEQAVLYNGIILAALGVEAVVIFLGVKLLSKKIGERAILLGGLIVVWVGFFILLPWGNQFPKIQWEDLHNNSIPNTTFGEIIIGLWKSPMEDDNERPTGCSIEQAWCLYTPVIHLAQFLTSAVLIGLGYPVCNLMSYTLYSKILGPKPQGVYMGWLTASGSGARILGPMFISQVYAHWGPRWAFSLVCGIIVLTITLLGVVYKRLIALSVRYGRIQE
inactive: [1] -0.134 | [2] -0.033 | [3] 0.074 | [4] -0.289 | [5] 0.119

KEAP1 (UniProt Q14145)
Sequence of UniProt Q14145 (Q14145 whole entry, looked up): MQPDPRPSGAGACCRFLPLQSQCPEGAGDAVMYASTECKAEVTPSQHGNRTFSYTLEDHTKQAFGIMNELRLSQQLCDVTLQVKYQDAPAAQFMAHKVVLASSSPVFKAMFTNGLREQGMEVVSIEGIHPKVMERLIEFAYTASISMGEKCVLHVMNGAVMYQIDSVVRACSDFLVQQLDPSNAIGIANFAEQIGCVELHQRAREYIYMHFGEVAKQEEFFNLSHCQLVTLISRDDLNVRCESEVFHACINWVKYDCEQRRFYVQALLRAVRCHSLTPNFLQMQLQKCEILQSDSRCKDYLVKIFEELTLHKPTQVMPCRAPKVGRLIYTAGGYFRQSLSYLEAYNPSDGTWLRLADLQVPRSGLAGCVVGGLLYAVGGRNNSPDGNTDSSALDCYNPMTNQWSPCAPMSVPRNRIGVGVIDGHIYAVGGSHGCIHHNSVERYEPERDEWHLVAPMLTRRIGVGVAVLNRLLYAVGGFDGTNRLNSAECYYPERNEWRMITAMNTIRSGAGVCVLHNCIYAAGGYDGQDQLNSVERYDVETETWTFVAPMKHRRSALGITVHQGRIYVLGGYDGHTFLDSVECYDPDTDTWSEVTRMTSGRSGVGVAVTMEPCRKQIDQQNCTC
inactive: [1] 0.015 | [2] -0.001 | [3] 0.007 | [4] 0.021 | [5] 0.001

KCTD2 (UniProt Q14681)
Sequence of UniProt Q14681 (Q14681 whole entry, looked up): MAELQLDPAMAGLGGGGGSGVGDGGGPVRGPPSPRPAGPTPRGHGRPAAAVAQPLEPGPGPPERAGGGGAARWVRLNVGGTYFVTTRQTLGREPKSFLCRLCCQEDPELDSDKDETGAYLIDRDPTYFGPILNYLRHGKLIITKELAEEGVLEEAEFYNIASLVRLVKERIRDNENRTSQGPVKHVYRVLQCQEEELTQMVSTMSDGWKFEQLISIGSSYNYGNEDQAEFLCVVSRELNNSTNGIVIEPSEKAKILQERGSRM
inactive: [1] 0.008 | [2] -0.01 | [3] 0.022 | [4] 0.195 | [5] 0.158

KHDC4 (UniProt Q7Z7F0)
inactive: [1] -0.063 | [2] 0.129 | [3] 0.007 | [4] -0.061 | [5] -0.064

MAP2K3 isoform 3 (UniProt P46734)
Sequence of UniProt P46734 (P46734 whole entry, looked up): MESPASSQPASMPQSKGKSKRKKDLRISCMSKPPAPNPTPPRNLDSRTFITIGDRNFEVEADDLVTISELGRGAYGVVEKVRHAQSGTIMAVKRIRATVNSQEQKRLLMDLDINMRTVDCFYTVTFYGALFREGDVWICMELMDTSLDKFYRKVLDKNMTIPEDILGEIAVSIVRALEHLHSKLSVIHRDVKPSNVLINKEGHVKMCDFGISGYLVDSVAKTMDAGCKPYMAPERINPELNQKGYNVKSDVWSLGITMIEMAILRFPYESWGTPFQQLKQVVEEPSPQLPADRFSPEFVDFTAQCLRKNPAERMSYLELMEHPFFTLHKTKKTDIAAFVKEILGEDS
inactive: [1] -0.091 | [2] -0.051 | [3] 0.05 | [4] 0.026 | [5] 0.016

MAP3K20 (UniProt Q9NYL2)
Sequence of UniProt Q9NYL2 (Q9NYL2 whole entry, looked up): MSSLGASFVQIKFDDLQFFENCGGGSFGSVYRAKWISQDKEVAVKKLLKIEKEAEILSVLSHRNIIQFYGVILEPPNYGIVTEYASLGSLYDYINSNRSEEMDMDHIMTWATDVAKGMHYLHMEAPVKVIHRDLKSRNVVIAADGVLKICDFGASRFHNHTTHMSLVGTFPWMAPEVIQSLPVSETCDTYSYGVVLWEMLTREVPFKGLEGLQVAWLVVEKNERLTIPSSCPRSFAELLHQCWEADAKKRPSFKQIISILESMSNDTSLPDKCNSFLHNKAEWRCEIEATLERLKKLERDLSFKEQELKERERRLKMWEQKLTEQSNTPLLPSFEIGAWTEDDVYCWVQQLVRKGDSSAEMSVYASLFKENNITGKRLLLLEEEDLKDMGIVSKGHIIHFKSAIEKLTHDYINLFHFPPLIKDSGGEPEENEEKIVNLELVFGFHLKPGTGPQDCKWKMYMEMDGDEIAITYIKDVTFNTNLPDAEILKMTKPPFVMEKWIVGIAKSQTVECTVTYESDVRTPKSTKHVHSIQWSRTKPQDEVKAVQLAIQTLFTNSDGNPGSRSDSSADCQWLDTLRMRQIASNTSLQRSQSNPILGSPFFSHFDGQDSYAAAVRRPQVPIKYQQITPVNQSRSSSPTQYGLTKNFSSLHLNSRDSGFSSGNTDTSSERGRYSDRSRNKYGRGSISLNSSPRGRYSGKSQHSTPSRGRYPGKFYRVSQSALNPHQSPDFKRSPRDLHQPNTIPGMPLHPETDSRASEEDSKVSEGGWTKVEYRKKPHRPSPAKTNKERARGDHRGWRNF
inactive: [1] 0.02 | [2] -0.037 | [3] 0.017 | [4] 0.005 | [5] 0.022

LYN (UniProt P07948)
Sequence of UniProt P07948 (P07948 whole entry, looked up): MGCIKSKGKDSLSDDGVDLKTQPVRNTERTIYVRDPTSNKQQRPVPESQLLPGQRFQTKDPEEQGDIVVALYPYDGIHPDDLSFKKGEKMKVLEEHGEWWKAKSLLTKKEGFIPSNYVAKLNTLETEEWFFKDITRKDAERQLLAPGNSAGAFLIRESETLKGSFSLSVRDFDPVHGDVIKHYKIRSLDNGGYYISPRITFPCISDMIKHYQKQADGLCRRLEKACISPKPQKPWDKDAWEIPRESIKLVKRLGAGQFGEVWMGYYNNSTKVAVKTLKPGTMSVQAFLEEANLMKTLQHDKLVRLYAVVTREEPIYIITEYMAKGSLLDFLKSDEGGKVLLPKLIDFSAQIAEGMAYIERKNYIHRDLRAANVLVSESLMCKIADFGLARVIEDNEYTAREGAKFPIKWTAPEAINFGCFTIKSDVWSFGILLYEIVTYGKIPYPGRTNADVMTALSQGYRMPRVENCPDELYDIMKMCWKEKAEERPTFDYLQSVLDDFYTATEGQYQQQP
inactive: [1] 0.035 | [2] 0.038 | [3] 0.013 | [4] 0.028 | [5] -0.043

MAPK9 (UniProt P45984)
Sequence of UniProt P45984 (P45984 whole entry, looked up): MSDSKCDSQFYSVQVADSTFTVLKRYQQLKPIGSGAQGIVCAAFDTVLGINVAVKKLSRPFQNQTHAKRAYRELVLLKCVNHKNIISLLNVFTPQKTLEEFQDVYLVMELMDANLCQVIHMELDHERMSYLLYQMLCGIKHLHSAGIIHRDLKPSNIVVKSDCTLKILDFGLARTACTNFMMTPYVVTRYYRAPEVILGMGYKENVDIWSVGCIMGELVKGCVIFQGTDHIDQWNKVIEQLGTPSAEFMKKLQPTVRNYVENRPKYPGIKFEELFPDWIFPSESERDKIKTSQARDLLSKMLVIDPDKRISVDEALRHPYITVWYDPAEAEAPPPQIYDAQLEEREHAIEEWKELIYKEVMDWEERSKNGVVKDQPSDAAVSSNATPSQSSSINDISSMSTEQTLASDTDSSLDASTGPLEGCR
inactive: [1] 0.015 | [2] 0.015 | [3] 0.039 | [4] -0.042 | [5] 0.004

KPNA6 (UniProt O60684)
inactive: [1] -0.017 | [2] -0.046 | [3] 0.093 | [4] 0.105 | [5] 0.07

Reference: the supplement of paper PMC10849652
